Results published in ChEMBL document CHEMBL3988442, “University of Dundee, Small-Polar-MMV Screening Library” (2021).
For some of these results: Results with a measured potency or affinity are listed apart.

Columns and labels:
Parameters in all cases: scale not given: direction of the effect not stated beside the values
[1] = target: Protein translocase subunit SecA (Escherichia coli (strain K12)) (UniProt P10408); assay: Assay to Identify E. coli SecA ATPase Inhibitors; format: functional; details: 30 µM
[2] = target: T1, Ubiquitin-activating enzyme e1, putative (Leishmania donovani (strain BPK282A1)) (UniProt E9BSI1); assay: Leishmania donovani Ubiquitin Activating Enzyme (LdE1); format: functional; details: 30 µM
T1 sequence (whole entry): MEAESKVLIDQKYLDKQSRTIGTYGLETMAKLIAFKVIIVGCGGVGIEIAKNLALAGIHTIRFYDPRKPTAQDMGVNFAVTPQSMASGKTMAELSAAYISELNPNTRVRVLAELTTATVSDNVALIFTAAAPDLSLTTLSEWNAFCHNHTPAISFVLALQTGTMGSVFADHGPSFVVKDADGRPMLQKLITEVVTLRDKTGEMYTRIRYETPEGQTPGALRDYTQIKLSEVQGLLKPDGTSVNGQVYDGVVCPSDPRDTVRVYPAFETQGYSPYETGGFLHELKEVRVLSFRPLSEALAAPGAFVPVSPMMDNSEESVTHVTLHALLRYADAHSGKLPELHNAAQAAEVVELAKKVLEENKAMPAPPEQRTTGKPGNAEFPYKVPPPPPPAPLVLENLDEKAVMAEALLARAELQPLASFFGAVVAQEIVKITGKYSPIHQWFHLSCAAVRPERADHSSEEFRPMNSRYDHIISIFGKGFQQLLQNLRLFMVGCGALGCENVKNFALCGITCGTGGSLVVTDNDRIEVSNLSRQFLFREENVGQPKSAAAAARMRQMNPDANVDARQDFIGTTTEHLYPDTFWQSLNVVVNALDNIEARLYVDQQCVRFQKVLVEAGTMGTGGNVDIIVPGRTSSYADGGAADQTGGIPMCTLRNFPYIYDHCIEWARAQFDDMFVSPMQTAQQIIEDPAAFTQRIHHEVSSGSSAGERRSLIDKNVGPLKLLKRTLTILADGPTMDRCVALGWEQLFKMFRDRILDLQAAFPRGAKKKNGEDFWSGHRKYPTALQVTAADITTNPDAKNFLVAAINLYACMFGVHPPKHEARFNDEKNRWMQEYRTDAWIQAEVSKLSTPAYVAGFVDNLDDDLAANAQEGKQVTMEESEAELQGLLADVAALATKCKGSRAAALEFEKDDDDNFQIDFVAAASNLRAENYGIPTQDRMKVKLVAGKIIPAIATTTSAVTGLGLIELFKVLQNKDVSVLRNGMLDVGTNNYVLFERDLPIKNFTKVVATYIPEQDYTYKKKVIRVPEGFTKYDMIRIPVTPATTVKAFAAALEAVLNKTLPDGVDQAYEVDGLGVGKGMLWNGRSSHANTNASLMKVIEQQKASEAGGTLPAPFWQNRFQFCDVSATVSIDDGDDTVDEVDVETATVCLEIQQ

[3] = target: T2, Aspartate--tRNA(Asp/Asn) ligase (Mycobacterium tuberculosis (strain ATCC 25618 / H37Rv)) (UniProt P9WFW3); assay: Assay for Asp RNA synthetase-1 from Mycobacterium tuberculosis; format: functional; details: 30 µM; further: in the data most compounds retested in dose-response had high values
T2 sequence (whole entry): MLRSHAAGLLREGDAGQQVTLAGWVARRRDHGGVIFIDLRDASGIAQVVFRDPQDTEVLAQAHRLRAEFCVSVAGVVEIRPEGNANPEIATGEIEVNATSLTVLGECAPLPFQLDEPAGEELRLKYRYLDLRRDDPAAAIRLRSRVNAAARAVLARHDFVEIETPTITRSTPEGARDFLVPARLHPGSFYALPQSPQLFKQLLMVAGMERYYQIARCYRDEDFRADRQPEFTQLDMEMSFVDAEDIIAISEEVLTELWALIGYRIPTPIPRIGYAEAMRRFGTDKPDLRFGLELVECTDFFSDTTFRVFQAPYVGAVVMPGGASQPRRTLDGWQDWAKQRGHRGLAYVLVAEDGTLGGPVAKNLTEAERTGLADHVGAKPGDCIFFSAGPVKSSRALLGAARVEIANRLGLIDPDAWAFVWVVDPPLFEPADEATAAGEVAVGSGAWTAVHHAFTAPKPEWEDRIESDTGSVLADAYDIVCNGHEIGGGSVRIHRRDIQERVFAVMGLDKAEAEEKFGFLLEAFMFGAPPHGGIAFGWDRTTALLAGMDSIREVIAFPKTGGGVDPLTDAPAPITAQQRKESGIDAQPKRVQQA

[4] = target: AMP-activated protein kinase, AMPK (Homo sapiens) (UniProt P54646+O43741+P54619+Q9UGJ0+Q9Y478+Q13131+Q9UGI9); assay: AMP-dependent Kinase enzyme assay. An in vitro enzyme assay that detects ADP turnover that is directly proportional to AMPK activity. This uses naive AMPK that is activated during the assay with MK-8722; format: functional; details: 30 µM
[5] = target: Sialic acid-binding Ig-like lectin 9 (Homo sapiens) (UniProt Q9Y336); assay: Hs-Siglec9 ALPHAscreen SOP 20170721; details: 10 µM
Trypanosoma cruzi = assay: Trypanosoma cruzi phosphomannomutase and mannose-1-phosphate guanylyltransferase assay; format: functional; details: 10 µM
[6] = target: T3, Arginase-2, mitochondrial (Homo sapiens) (UniProt P78540); assay: in vitro enzyme assay to detect the production of urea directly proportional to the activity of Arginase II; format: functional; details: 33.3 µM; further: in the data most compounds retested in dose-response had high values
T3 sequence (whole entry): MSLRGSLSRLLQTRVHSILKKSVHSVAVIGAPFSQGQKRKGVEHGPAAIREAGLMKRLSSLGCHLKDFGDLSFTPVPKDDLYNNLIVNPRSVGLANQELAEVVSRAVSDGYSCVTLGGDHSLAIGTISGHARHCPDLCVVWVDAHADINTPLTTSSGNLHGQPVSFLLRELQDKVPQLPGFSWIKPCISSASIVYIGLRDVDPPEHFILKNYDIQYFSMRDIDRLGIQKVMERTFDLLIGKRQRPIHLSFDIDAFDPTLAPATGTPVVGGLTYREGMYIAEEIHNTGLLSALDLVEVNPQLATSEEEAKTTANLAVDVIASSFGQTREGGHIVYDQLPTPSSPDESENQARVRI

[7] = target: T4, Proteasome subunit beta (Trypanosoma cruzi) (UniProt O96673); assay: Trypanosoma cruzi proteasome chymotrypsin-like activity (TcProtChymo) assay.; further: in the data most compounds retested in dose-response had high values; format: functional; details: 9.37 µM
T4 sequence (whole entry): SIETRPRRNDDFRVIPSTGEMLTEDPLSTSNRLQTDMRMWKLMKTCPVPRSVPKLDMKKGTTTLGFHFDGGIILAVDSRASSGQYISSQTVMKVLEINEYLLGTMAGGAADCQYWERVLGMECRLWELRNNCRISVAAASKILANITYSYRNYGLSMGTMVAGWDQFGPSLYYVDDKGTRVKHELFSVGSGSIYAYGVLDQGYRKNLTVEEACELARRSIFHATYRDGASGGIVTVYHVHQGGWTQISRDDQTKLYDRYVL

Homo sapiens = organism: Homo sapiens; assay: To identify inhibition of the IFN signalling (Jak-Stat) pathway via expression of an eGFP reporter gene under the control of an IFN-stimulated response element (ISRE) containing MxA promoter.; format: functional; details: 30 µM
[8] = target: Shiga toxin 2 (Escherichia coli O157:H7) (UniProt P09385+P09386); assay: E. coli 0.157:H7 Shiga Toxin SOP - stx2 screening assay; format: functional; details: 30 µM
[9] = target: T5, Tyrosyl-tRNA synthetase, putative (Trypanosoma cruzi (strain CL Brener)) (UniProt Q4DSP6); assay: Trypanosoma cruzi tyrosyl tRNA synthetase (TcYRS) _High Tyrosine SOP; format: functional; details: 30 µM; further: in the data most compounds retested in dose-response had high values
T5 sequence (whole entry): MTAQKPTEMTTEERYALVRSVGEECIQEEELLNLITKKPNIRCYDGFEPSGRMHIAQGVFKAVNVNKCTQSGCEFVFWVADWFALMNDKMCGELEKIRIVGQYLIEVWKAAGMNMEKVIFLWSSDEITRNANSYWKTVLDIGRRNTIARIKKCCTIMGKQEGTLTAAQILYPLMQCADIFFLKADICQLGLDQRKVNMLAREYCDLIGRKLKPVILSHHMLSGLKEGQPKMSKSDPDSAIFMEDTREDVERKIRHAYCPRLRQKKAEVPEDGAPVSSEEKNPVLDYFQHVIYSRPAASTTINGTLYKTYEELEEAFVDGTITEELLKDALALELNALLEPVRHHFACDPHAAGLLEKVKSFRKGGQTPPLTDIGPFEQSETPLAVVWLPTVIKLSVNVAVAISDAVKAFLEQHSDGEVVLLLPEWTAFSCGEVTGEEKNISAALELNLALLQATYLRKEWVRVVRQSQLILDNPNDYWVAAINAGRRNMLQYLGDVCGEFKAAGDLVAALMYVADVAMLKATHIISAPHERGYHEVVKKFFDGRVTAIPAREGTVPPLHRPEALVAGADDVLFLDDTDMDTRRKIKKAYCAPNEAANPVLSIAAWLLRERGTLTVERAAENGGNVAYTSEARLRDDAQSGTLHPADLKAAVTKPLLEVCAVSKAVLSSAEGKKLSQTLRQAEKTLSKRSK

[10] = target: T5, Tyrosyl-tRNA synthetase, putative (Trypanosoma cruzi (strain CL Brener)); assay: Trypanosoma cruzi tyrosyl tRNA synthetase (TcYRS) SOP; format: functional; details: 30 µM
[11] = target: Chromo domain-containing protein 1 (Saccharomyces cerevisiae (strain ATCC 204508 / S288c) (Baker's yeast)) (UniProt P32657); assay: ScCHD-1 Enzyme Inhibition Assay; format: functional; details: 30 µM; further: in the data most compounds retested in dose-response had high values
Sequence of Chromo domain-containing protein 1 (Saccharomyces cerevisiae (strain ATCC 204508 / S288c) (Baker's yeast)) (P32657 whole entry, the tested form may be a part): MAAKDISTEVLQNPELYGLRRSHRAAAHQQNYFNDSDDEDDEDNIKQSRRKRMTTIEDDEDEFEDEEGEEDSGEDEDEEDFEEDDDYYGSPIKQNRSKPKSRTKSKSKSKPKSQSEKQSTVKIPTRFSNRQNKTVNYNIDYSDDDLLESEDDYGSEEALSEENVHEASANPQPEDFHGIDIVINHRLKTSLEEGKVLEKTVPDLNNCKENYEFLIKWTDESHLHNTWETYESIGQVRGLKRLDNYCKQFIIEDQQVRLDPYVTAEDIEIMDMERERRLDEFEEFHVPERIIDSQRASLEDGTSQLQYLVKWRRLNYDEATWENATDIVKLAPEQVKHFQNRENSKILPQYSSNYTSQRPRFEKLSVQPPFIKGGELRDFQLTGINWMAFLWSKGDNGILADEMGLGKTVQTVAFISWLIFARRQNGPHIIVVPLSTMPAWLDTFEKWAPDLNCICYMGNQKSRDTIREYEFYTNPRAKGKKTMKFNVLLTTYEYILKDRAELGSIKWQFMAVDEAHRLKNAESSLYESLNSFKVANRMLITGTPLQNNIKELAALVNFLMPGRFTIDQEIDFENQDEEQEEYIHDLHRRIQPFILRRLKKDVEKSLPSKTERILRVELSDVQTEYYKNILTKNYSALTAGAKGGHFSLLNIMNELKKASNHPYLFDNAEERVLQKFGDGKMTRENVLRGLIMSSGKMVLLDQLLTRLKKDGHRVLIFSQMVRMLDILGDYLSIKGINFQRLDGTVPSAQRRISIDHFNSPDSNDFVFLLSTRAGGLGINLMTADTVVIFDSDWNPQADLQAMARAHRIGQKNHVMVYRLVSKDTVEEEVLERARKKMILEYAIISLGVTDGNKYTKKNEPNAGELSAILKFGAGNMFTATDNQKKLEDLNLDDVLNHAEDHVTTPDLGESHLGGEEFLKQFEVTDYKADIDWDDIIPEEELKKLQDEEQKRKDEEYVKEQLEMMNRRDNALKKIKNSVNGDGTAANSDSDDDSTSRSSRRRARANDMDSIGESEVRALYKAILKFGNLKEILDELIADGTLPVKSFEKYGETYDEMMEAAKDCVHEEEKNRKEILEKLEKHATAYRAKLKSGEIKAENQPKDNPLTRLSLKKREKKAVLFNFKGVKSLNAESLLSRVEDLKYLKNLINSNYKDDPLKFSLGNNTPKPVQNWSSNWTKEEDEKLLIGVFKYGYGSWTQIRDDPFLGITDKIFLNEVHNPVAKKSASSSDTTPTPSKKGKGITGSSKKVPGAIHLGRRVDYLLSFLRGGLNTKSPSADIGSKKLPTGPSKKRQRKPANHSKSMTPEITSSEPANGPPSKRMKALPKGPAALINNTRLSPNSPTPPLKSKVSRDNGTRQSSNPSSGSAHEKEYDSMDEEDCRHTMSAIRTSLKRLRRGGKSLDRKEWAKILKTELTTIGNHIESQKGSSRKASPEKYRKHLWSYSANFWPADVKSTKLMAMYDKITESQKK

Sequence of Protein translocase subunit SecA (Escherichia coli (strain K12)) (P10408 whole entry): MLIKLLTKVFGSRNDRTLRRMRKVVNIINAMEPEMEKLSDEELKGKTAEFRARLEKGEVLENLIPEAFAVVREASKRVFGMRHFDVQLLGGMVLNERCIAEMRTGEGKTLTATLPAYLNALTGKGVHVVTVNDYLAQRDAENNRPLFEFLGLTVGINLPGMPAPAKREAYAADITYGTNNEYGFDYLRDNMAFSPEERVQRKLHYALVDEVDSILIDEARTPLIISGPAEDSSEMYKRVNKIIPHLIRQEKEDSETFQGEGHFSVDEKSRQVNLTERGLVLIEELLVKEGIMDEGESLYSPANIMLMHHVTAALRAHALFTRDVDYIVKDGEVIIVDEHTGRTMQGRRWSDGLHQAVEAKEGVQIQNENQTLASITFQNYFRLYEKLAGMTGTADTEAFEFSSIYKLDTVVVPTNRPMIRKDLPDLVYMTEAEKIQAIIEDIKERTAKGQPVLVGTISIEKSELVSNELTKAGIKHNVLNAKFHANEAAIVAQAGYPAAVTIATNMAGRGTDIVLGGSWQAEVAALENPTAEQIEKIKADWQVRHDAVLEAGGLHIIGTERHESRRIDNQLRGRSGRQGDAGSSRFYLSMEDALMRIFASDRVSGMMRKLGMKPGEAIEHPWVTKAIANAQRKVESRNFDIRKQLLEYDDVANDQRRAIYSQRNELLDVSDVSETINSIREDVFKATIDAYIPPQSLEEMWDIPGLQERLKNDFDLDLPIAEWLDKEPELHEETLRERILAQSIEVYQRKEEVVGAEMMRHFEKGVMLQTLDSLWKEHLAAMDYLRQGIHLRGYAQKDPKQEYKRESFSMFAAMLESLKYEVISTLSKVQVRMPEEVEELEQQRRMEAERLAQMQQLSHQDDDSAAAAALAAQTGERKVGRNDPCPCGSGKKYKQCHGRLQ
Sequence of Sialic acid-binding Ig-like lectin 9 (Homo sapiens) (Q9Y336 whole entry): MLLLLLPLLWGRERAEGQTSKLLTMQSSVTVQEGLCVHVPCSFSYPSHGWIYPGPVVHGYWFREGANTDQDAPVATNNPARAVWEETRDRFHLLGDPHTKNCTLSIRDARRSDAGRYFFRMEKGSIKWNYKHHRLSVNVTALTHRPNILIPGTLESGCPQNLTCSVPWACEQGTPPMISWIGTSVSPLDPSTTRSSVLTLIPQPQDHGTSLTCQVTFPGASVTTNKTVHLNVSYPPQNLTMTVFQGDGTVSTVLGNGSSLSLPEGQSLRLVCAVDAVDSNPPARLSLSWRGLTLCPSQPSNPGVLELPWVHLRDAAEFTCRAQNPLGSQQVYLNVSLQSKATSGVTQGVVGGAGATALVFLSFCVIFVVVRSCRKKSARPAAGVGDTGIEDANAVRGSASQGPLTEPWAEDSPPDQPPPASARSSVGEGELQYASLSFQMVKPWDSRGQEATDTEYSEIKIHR

Compound | Percent Effect [1] | Percent Effect [2] | Percent Effect [3] | Percent Effect [4] | Percent Effect [5] | Percent Effect (Trypanosoma cruzi) | Percent Effect [6] | Percent Effect [7] | Percent Effect (Homo sapiens) | Percent Effect [8] | Percent Effect [9] | Percent Effect [10] | Percent Effect [11]
O=C(N[C@H]1CN[C@H]2CCCO[C@H]21)c1cccnc1 | 1.71% | 16.4% | -0.775% | -3.57% | 7.91% | 5.36% | -2.4% | 9.33% | 8.46% | -2.82% | 8.33% | 11.1% | -3%
COc1ccc2c(ccn2CCN)c1 | -4.08% | -49.3% | -3.77% | -2.79% | 5.94% | -0.982% | 0.176% | 6.65% | 19% | -17.9% | 7.41% | 10.3% | -4.41%
O=C(NC[C@]12COC[C@H]1CN(Cc1ccncc1)C2)c1ccco1 | -2.11% | 13.3% | -0.368% | 7.09% | 2.99% | -2.17% | 4.43% | 12.8% | 7.74% | -4.6% | 10.6% | 21.8% | -2.5%
O=C1[C@H]2CN(CC3CC3)C[C@H]2CN1c1ccsc1 | -6.19% | -2.7% | 1.21% | 4.91% | -3.17% | -2.44% | -1.59% | 6.27% | -11.2% | -5.46% | 3.24% | 0% | 5.84%
O=C(C1CCC1)N1CCC2(CC1)OCCO2 | -3.54% | -2.63% | -4.73% | 2.75% | 1.15% | -1.85% | 7.1% | 6.04% | 5.13% | -1.29% | 0% | 5.2% | -0.64%
Cc1noc(C)c1CN1CC[C@H]2C[C@@H](c3ccncn3)O[C@@H]2C1 | -2.74% | 8.11% | -3.25% | 5.49% | 1.24% | 5.57% | -2.87% | 14.2% | 17.1% | 5.98% | 2.16% | 17.9% | 2.76%
O=C1[C@H]2CN(Cc3cccs3)C[C@H]2CN1c1cncnc1 | -5.75% | 2.6% | -7.76% | 1.57% | 4.28% | -3.25% | -8.28% | 9.65% | 7.38% | -49.4% | 2.15% | 1.24% | 1.9%
